Our source for the inhibition values is PubChem BioAssay AID504803 (The Scripps Research Institute Molecular Screening Center, 2011).

Among all 340,000 compounds or so, about 1,700 (0.5%) were called active. The sample holds actives, similar compounds and a random draw of the others, so the mix is not that of the screen. Unmarked numbers belong to inactive results. Rule as the data show it: active = inhibition above about 36%; inactive = the rest.

In this test the target is Serine protease HTRA1 (Homo sapiens) (UniProt Q92743). The test is described as follows: HTRA1 serine protease inhibitors, primary screen, biochemical, fluorescence polarization, HTS (AID 504803).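 Also: 0% = enzyme with DMSO and 100% = wells lacking enzyme.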 The settings on record: recombinant HTRA1, FP-rhodamine activity-based probe, at 5.96 µM, hits give high values.
Chain of Serine protease HTRA1 (Homo sapiens) (Q92743 whole entry, looked up): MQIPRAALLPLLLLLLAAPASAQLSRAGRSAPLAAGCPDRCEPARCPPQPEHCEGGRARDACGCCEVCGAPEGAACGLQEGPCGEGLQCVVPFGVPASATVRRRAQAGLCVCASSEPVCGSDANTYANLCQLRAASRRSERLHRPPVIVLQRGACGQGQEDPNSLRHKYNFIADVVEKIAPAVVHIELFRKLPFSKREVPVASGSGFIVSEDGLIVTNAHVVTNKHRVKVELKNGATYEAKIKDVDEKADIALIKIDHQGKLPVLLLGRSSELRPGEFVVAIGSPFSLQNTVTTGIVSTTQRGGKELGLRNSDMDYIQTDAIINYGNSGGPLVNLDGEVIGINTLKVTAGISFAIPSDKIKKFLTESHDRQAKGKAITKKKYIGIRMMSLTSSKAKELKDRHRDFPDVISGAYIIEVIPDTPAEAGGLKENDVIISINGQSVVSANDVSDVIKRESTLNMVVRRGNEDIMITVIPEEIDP
Regarding `Cc1ccc(C(=O)N[C@H](C(=O)N2CCN(c3ncccn3)CC2)C(C)C)cc1`, the inhibition was 5.28%. In the case of `O=C(NCCS(=O)(=O)N1CCN(c2ccccc2)CC1)c1cc(=O)c2ccccc2o1` it was 1.65%; in that of `COc1ccc2c(c1)CCCO[C@]21O[C@H](CCO)C[C@H](O)[C@H]1O`, -2.62%; in that of `CC(C)c1ccc(C=NNc2ccc([N+](=O)[O-])cn2)cc1`, -18.3%. In the case of `COc1ccc(OC)c(Nc2nc(-c3ccc(O)c(O)c3)cs2)c1` it was 64.3% (active); in that of `N#Cc1ccsc1NC(=O)CN1CCN(S(=O)(=O)c2cc(Cl)ccc2Cl)CC1`, -36.8%; in that of `NC1=CC(=O)C(=O)c2cccnc21`, 38.3% (active). Turning to `Cc1ccc(NS(=O)(=O)c2ccc(N/N=C/c3ccccc3OCC(=O)O)c([N+](=O)[O-])c2)c(C)c1`, the inhibition is 37.7% (active). Regarding `Cc1cc(/C=N/Nc2ccc([N+](=O)[O-])cn2)c(C)n1-c1cccc(C(=O)O)c1`, the inhibition was 40.5% (active). Then `C[C@H]1CN([C@@H](C)CO)C(=O)CCCn2nncc2CO[C@@H]1CN(C)Cc1ccc(Oc2ccccc2)cc1`, with -3.08%; and `Cc1cc(C(=O)COC(=O)C2CC2)c(C)n1-c1ccc(F)cc1`, with 4.47%; and `COc1c(O)cc2oc(-c3ccc(O)c(O)c3)cc(=O)c2c1O`, with 25.7%. In the case of `Oc1ccc(C2Nc3cccc4cccc(c34)N2)cc1` it was 22.9%; in that of `C[C@H](O)[C@@H]1C(=O)N2CCc3c([nH]c4ccccc34)[C@@H]2C[C@@H]1N(C)C(=O)Nc1ccc(F)cc1`, -1.56%.

On to `CCCc1cc(-c2n[nH]c(=S)n2Cc2ccccc2)cs1`, for which the inhibition was -3.06%. Then `CC1(C)CC(=O)C=C(c2ccccc2CO)C1=O`, with -3.27%. Then `CCOc1cc(/C=N/NC(=O)c2ccncc2)cc(Br)c1O`, with 3.19%; and `Cc1ccc(CN2CCN(c3ncccn3)CC2)c(C)c1`, with -5.09%. Then `CC(=O)N1CCN(c2ccc(NCc3ccc(C(C)C)cc3)cc2)CC1`, with 59.2% (active); and `C[C@H]1CN([C@@H](C)CO)C(=O)CCCn2cc(nn2)CO[C@@H]1CN(C)S(=O)(=O)c1cccs1`, with 4.51%; and `C[C@@H]1CN([C@H](C)CO)C(=O)CCCn2nncc2CO[C@@H]1CN(C)C(=O)OCc1ccccc1`, with -3.03%. For the compound `CCCCN1C(=O)C(CC(=O)NCc2cccs2)CC(C(=O)N2CCOCC2)=C1C` (stereo not drawn), the inhibition is 1.73%. In the case of `O=C(N/N=C/c1cccnc1)c1cc2ccccc2cc1O` it was 41% (active). Then `C[C@@H]1CN([C@@H](C)CO)C(=O)c2cc(Br)cnc2O[C@@H]1CN(C)C(=O)C1CCCCC1`, with 2.18%. In the case of `O=Nc1c(O)cc(O)c2ccccc12` it was 42.4% (active). In the case of `COc1ccc2oc(=N)c(C(=O)Nc3ccc(Br)cc3)cc2c1`, the inhibition was -1.93%. As for `Cc1cc2c3ccccc3[nH]c(=O)n2n1`, the inhibition is -0.09%. Then `CCOC(=O)Cc1ncccc1C(=O)Nc1ccc(OC(F)(F)F)cc1`, with -0.74%; and `O=C(Nc1sc2c(c1-c1nc3ccccc3[nH]1)CCCC2)C1CC1`, with 3.75%. In the case of `COC(=O)c1ccccc1N=NNc1ccc([N+](=O)[O-])cc1` it was 3.36%. In the case of `CN1c2ccc(C=O)c3c(C=O)ccc(c23)N(C)C1(C)C` it was 53.2% (active); in that of `C[C@H](CO)N1C[C@H](C)[C@H](CN(C)C(=O)Nc2ccc3c(c2)OCO3)Oc2ncc(Br)cc2C1=O`, -0.29%. For `C=CCOc1ccccc1CNn1c(C)n[nH]c1=S`, the inhibition was 3.58%. In the case of `CC(C)C1N=C2c3ccccc3N=C(SCC(=O)c3ccc(O)c(O)c3)N2C1=O` (stereo not drawn) it was 59.3% (active); in that of `CC(C)=C1SC(N2CCN(c3cccc(C)c3)CC2)=NC1=O`, -3.36%. Then `CCN1CCCC1CNC(=O)c1ccc2c(c1)NC(=O)/C(=C\c1ccccc1F)S2` (stereo not drawn), with -43.1%. With `C[C@@H]1CN([C@H](C)CO)C(=O)CCCn2nncc2CO[C@@H]1CN(C)S(=O)(=O)c1cccc(C#N)c1`, the inhibition is 4.09%. For `C[C@@H]1CCCCO[C@H](CN(C)Cc2ccccc2)[C@@H](C)CN([C@H](C)CO)C(=O)c2cc(NS(=O)(=O)c3ccc(Cl)cc3)ccc2O1`, the inhibition is -17.9%. In the case of `CC[C@@H]1Cc2cc(O)ccc2C2=C1c1ccc(O)cc1C[C@H]2CC` it was 44.3% (active); in that of `NC(=O)CSC1=Nc2ccccc2C2=NC(CCC(=O)NCc3ccc(F)cc3)C(=O)N12` (stereo not drawn), 1.09%.

Take `O=C(COC(=O)CCc1c[nH]c2ccccc12)Nc1cccc(Cl)c1`: the inhibition was -2.43%. In the case of `C[C@@H]1CN([C@@H](C)CO)S(=O)(=O)c2ccc(C#Cc3cccc(F)c3)cc2O[C@H]1CN(C)S(=O)(=O)c1cn(C)cn1` it was -25.7%; in that of `CC(C)(C)c1nnc(NC(=O)C2c3ccccc3Oc3ccccc32)s1`, -41.3%.

On to `O=C(NCCN1CCOCC1)c1ccc2c(c1)N(Cc1cccc(Cl)c1)C(=O)c1ccccc1S2(=O)=O`, for which the inhibition was -8.45%. In the case of `CC(C)C1CCN(C(=O)C2CCC(=O)N(C3CCCCCC3)C2)CC1` (stereo not drawn) it was 4.4%; in that of `COc1ccc2nc(-c3ccccn3)ccc2c1`, 4.04%; in that of `c1ccc(CSc2nnc(-c3ccco3)c(-c3ccco3)n2)cc1`, 42.8% (active). Consider `CC(C)CCC(=O)Nc1cc(S(=O)(=O)N2CCOCC2)ccc1N1CCCC1`, for which the inhibition was -0.61%. In the case of `O=C(CCCN1C(=O)C(c2ccccc2)Oc2cccnc21)Nc1ccccc1Br` (stereo not drawn) it was -5.83%. Then `CCc1ccc2c(c1)C1(NN=C(c3ccccc3)S1)C(=O)N2` (stereo not drawn), with 60.5% (active). In the case of `COc1cccc2c(O)cc(=O)n(C)c12` it was -0.49%; in that of `CC(=O)n1c(C=Nc2ccccc2)c(O)c2ccccc21`, -1.27%.

For `CCOc1ccc(CCN2C(=O)c3cccnc3C2=O)cc1OCC`, the inhibition was -1.21%.

Regarding `CC1(c2cccc(N)c2)OCCO1`, the inhibition was 4.7%. In the case of `Nc1ccc(Nc2ccccc2)cc1` it was 69% (active). With `COc1cccc(NC(=O)CN(C)C(=O)c2cc(Cl)nc3ccccc23)c1`, the inhibition was 0.82%. For the compound `COCC1CCCCN1C(=O)c1cc(COc2ccc(C)c(C)c2)on1` (stereo not drawn), the inhibition was -4.09%.

As for `CCc1nnc(SCc2cccc(F)c2)nc1CC`, the inhibition was -3.55%. Then `COc1cccc(/C=N/Nc2ccc(S(=O)(=O)Nc3ccccc3C(=O)O)cc2[N+](=O)[O-])c1O`, with 40.5% (active). In the case of `Cc1ccc([C@H]2N[C@]3(CCCN(CC4CCCCC4)C3=O)[C@H]3C(=O)N(Cc4ccccc4)C(=O)[C@@H]23)cc1` it was -16.8%. Turning to `c1ccc(Cn2nnc3c(NCC4CC4)ncnc32)cc1`, the inhibition is -4.95%. Turning to `CC(=O)N/N=C(\C)c1ccc(Br)cc1Br`, the inhibition is 2.26%. In the case of `O=C1CC(NNc2ccccc2)C(=O)N1c1cccc(Cl)c1` (stereo not drawn) it was -8.57%; in that of `O=C(c1cc(S(=O)(=O)N2CCOCC2)ccc1Cl)N1CCOCC1`, 2.81%. In the case of `COc1ccc(S(=O)(=O)Nc2ccccc2C(=O)N2CCCC2)cc1C`, the inhibition was 1.39%. In the case of `COc1ccc(NC(=O)COC(=O)C2COc3ccccc3O2)cc1` (stereo not drawn) it was -2.75%; in that of `Cc1cc(C(=O)N/N=C/c2ccc(O)c([N+](=O)[O-])c2)c(C)n1-c1ccc(F)cc1`, 45.1% (active); in that of `Clc1ccc(CSc2nnc3c(n2)[nH]c2ccccc23)cc1`, -20.7%. In the case of `CCN1C(=O)[C@H]2[C@@H](c3ccccc3)N[C@]3(CCCN(Cc4ccc(C)cc4)C3=O)[C@H]2C1=O` it was -0.19%; in that of `COc1ccc(-c2ccc3[nH]c4c(c3c2)CCN2C[C@H]3[C@H](C)ON(C)[C@H]3C[C@@H]42)cc1`, 6.55%; in that of `COc1cc(C=NC2CCCCC2)ccc1O`, 0.85%. In the case of `Oc1ccc(N=Cc2sc3ccccc3c2Cl)cc1` it was 65.8% (active); in that of `CC(C)CC1C(=O)N(Cc2cn(Cc3ccco3)nn2)CCS(=O)(=O)N1Cc1ccc(-c2ccc(Cl)c(Cl)c2)cc1` (stereo not drawn), -109%. Regarding `CCCCN1CC(C)(C)[C@H](CC(=O)Nc2ccc(Br)cc2)C1=O`, the inhibition is -7.94%. Then `CCOc1ccc(CCNC(=O)COC(=O)c2ccc(C)c(S(=O)(=O)N3CCOCC3)c2)cc1OCC`, with -2.04%; and `Cc1ccc(S(=O)(=O)NCCC(=O)OCC(=O)N(C)c2ccccc2)cc1`, with 5.9%; and `Clc1ccc(C2=CSC3=Nc4cccc5cccc(c45)N23)cc1`, with 44.2% (active).

As for `CC(=O)Oc1cccc(N2C(=O)CC(Nc3ccc(N4CCOCC4)cc3)C2=O)c1` (stereo not drawn), the inhibition is 51.5% (active). In the case of `O=C1NC(Cc2ccccc2)c2nc3ccc(Br)cc3c(=O)n2-c2cc3ccccc3cc21` (stereo not drawn) it was -54.3%; in that of `CCN(CC)CCN(C(=O)c1ccc2c(c1)CCCC2)c1nc2c(OC)cccc2s1`, -19.6%; in that of `CN(c1ccccc1)S(=O)(=O)c1ccc(C(=O)NCc2cccnc2)cc1`, 2.31%. In the case of `Cc1cc(=O)oc2cc(OCC(=O)N3CCN(c4ccc(F)cc4)CC3)c(Cl)cc12`, the inhibition was 4.27%.

In the case of `Cc1[nH]c2ccccc2c1C(=O)C(=O)NCc1nnnn1-c1cccc(F)c1`, the inhibition is 7.28%. In the case of `CC(=O)c1ccc(N2CCN(C(=O)CCc3ccccc3)CC2)cc1` it was 2.82%; in that of `COCOCCn1cc(CN2CCS(=O)(=O)N(Cc3ccc(-c4ccc(OC)cc4)cc3)C(CC(C)C)C2=O)nn1` (stereo not drawn), -16.7%; in that of `CNC(=S)NNC(=O)c1oc2nc(-c3ccccc3)cc(-c3ccco3)c2c1N`, 51.7% (active). With `COc1ccc(Br)cc1/C=N/Nc1ccc(S(=O)(=O)Nc2ccccc2C(=O)O)cc1[N+](=O)[O-]`, the inhibition was -2.73%. Regarding `CC(CC(=O)N1CCN(c2ccccc2)CC1)c1ccccc1` (stereo not drawn), the inhibition was -0.5%. Consider `Cc1ccc(-c2ccc(CN3C(C)C(=O)N(Cc4cn(CCC5OCCCO5)nn4)CCS3(=O)=O)cc2)cc1` (stereo not drawn), for which the inhibition was -6.77%. In the case of `CC1CCCN(CC(O)COCc2ccccc2)C1` (stereo not drawn), the inhibition is 1.82%. In the case of `C[C@H]1Cn2cnc(C(=O)N[C@H](C)c3ccccc3)c2C(=O)N1` it was 6.34%. As to `O=C1[C@H]2[C@@H](c3ccc(C(F)(F)F)cc3)N[C@]3(CCCN(Cc4ccc(Br)cc4)C3=O)[C@H]2C(=O)N1Cc1ccccc1`, the inhibition is -35.1%. `Cc1ccn2c(-c3csc(Nc4ccc(C(=O)O)cc4)n3)c(C)nc2c1`: the inhibition was -2.27%.
